Results from PubChem BioAssay (NCI).
Compounds without any hit were thinned out: in the full panel of roughly 79,000, 15% have a hit. Values without a mark were called inactive. Activity calls are given as the source filed them. Cut-off read from the data, not from the text of the source: active = growth inhibition above about 70%; inactive = the rest.

Experiments:
[1] = NCI Yeast Anticancer Drug Screen. Data for the rad50 strain (AID 155);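 note: 0% = growth of vehicle-only cultures of the same strain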; conditions: S. cerevisiae rad50 strain growth inhibition; at 50.0 µM; stronger effect = higher value
Procedure, shortened: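 Compounds were tested on a yeast strain with an engineered DNA damage repair alteration; the reported value is growth inhibition normalised to vehicle treatment.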

[2] = NCI Yeast Anticancer Drug Screen. Data for the mec2-1 strain (AID 157); conditions: S. cerevisiae mec2-1 strain, at 50.0 µM, stronger effect = higher value
Procedure, shortened: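 Yeast mec2-1 mutant treated with compound. Readout: growth inhibition vs vehicle controls.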

[3] = NCI Yeast Anticancer Drug Screen. Data for the sgs1 mgt1 strain (AID 161);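 note: 0% = growth of cultures given vehicle only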; conditions: S. cerevisiae sgs1 mgt1 strain, at 50.0 µM, stronger effect = higher value
Procedure, shortened: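 Read-out: growth inhibition vs vehicle controls. Cells: mutant yeast strain deficient in DNA damage repair.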

[4] = NCI Yeast Anticancer Drug Screen. Data for the cln2 rad14 strain (AID 165);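 note: 0% = growth equal to vehicle treated cultures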; conditions: S. cerevisiae cln2 rad14 strain, at 50.0 µM, stronger effect = higher value
Procedure, shortened: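 cln2 rad14 yeast strain; compound exposure; growth inhibition read vs vehicle controls.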

[5] = NCI Yeast Anticancer Drug Screen. Data for the bub3 strain (AID 167); conditions: S. cerevisiae bub3 mutant strain, at 50.0 µM, stronger effect = higher value
Procedure, shortened: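 Growth of a checkpoint-deficient yeast mutant is measured after compound exposure. Values represent inhibition relative to vehicle.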

[6] = NCI Yeast Anticancer Drug Screen. Data for the mlh1 rad18 strain (AID 175); conditions: S. cerevisiae mlh1 rad18 strain growth inhibition; at 50.0 µM; stronger effect = higher value
Procedure, shortened: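 Yeast w/ defined DNA-repair lesions; compound exposure; growth vs vehicle controls → % inhibition.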

Compound | growth inhibition [1] | growth inhibition [2] | growth inhibition [3] | growth inhibition [4] | growth inhibition [5] | growth inhibition [6]
COc1ccc([C@H]2CC3C(=O)N(c4ccc(OC)cc4)C(=O)C3c3[nH]c4ccccc4c32)cc1 (some centres not stated) | -10.1% | -2.95% | -1.05% | -64.2% | -16.4% | -16.9%
CCNC(CC(N)=O)C(=O)O (configuration not stated) | -22.1% | -3.75% | 0.15% | -4.05% | -26.4% | -11.6%
Nc1ccc(N)c2cc(S(=O)(=O)O)ccc12 | 3.85% | -4.8% | -5.1% | 6.4% | -16.2% | 7.9%
O=C(NC12CC3CC(CC(C3)C1)C2)C(=O)c1c[nH]c2ccc(Br)cc12 | -21.9% | -20.3% | -14.1% | -21.4% | -2.95% | -52.4%
O=C1CCC(C(=O)Nc2ccc(Cl)c(Cl)c2)N1 (configuration not stated) | 1.75% | 10.6% | 8.5% | -10.7% | 1.1% | -8.15%
COc1ccc2c(Cl)ccnc2c1OC | 15.3% | 6.1% | 10.9% | -15% | 23.4% | 21.8%
CC1=C(/C=C/C(O)CC(O)(C(F)(F)F)C(F)(F)F)C(C)(C)CCC1 (configuration not stated) | 38% | 20.8% | 18.9% | 43.2% | 17% | 63.1%
COCC(Cl)/C(N)=N\S(=O)(=O)c1ccc(Cl)cc1 (configuration not stated) | 5.8% | -17.4% | 15.2% | 14.8% | 26.2% | 4.95%
C=C1CC(C)(COc2cc(=O)oc3ccccc23)OC1=O (configuration not stated) | 51% | 30.3% | 53.2% | 38.5% | 25.6% | 40.5%
CC1=Nc2ccccc2N2C1=CC1=C(C(=O)c3cc4ccccc4cc3C1=O)C2C (configuration not stated) | 16.4% | 6.65% | 5.75% | 24.2% | -5.2% | 24.4%
Cc1cc(C)c(NS(=O)(=O)c2ccc(Cl)cc2)cc1C | 94.5% (active) | 85.8% (active) | 92.2% (active) | 70% | 87.6% (active) | 90.5% (active)
CNC(=O)OCc1c(COC(=O)NC)c(C)n(-c2ccc3c(c2)OCO3)c1C | -3.2% | -6.95% | 19.2% | -0.45% | 1.35% | -40.3%
CC1(C)CCCc2c(-c3ccccc3)cc3c4[nH]c5ccccc5c4cc[n+]3c21 | 23.6% | -5.4% | 11.1% | 3.65% | -2.5% | 7%
O=C(CC(=O)C1CCOC1=O)C(=O)Nc1cccc(Cl)c1 (configuration not stated) | -13.8% | -8.55% | 5.5% | -10.7% | -12% | 21.4%
CC(C)(C)c1cc(C(=O)O)ccc1C(=O)O | -4.2% | 12.1% | -2.75% | -4.2% | -26.4% | -8.15%
Cc1cc(=O)oc2cc(NC(=O)C(CCCN=C(N)N)NC(=O)OCc3ccccc3)ccc12 (configuration not stated) | 26.5% | -17.4% | 23.1% | -2.95% | -4.1% | 7.1%
CCOC(=O)c1nnsc1NN | 8.8% | -7.45% | -47.6% | 0.95% | -22.4% | -4.1%
c1ccc(C2OC3C4COC(O4)C3O2)cc1 (configuration not stated) | -24.7% | -19.9% | -15.4% | -19.1% | -1.75% | -9.7%
Clc1ccc(CCn2cncn2)cc1 | -15.6% | -11.9% | -44.9% | -11.7% | -22.6% | -18.8%
CCN(CC)c1ccc(NC(=O)CCl)cc1 | -3.95% | -12.5% | -13% | 1.45% | -15.8% | 8.2%
Cn1nnnc1CCO | -9.45% | 7.05% | -13.4% | -0.55% | 2.9% | -8.55%

Compound | growth inhibition [1] | growth inhibition [2] | growth inhibition [3] | growth inhibition [4] | growth inhibition [5] | growth inhibition [6]
NC(=O)/N=N/C(N)=O | 10.8% | -1.05% | 13.6% | 15.2% | 21.1% | 27.7%
O=c1cc[nH]c2c(Cl)cccc12 | -8.15% | -20.9% | -5.05% | 0.95% | 2% | -2.9%
CC1CCC(Oc2nc3c(c(=O)n(C)c(=O)n3C)n2C)CC1 (configuration not stated) | -4.75% | -2.85% | -14.8% | 2% | -8.7% | -12.5%
CCC(Oc1ccc(Cl)cc1Cl)C(=O)O (configuration not stated) | -4.4% | -9.8% | -8.65% | -8.25% | -10.2% | -1.75%
COCCOC(=O)CO | 4.35% | 3.85% | -4.7% | 2.25% | 7.8% | 5.5%
O=C1c2ccccc2C(=O)N1CN1CCC(CCCC2CCN(CN3C(=O)c4ccccc4C3=O)CC2)CC1 | -58.5% | -34.2% | -36.3% | -11.1% | -48.1% | -44.8%
O=S(=O)(O)c1ccc(N=Nc2c(O)cc(O)cc2O)cc1 | -21.9% | -6.8% | -6.95% | 17.2% | 31.8% | -18.4%
Cn1c2c(c3ccccc31)C(=O)CC2(C)C | -5.6% | -4.8% | -2.35% | -18.2% | -30.6% | 2.15%
O=c1c2c([nH]n1-c1ccccc1)-c1ccccc1CS2 | 40.2% | 15.9% | 37.8% | 9.55% | 40.6% | 28.9%
CCCCNC(=O)c1ccc([N+](=O)[O-])cc1 | 29.3% | 12% | 13.4% | 17.6% | -16.8% | -9.05%
CCOC(=O)/C(=C(/N)C1OC(COC(c2ccccc2)(c2ccccc2)c2ccccc2)C2OC(C)(C)OC12)C1CC(=O)N(C)C1=O (configuration not stated) | -4.35% | 16.1% | 12.7% | -27.8% | -7.35% | 41.5%
O=C1/C=C2/C=CC=CN2C(=O)/C=C2/C=CC=CN12 | -1.6% | -15.3% | -15% | 1.65% | 0.95% | -11.9%
CCCCCC(=O)Cc1cc(OC)cc2c1C(=O)Oc1cc(O)c(C(=O)O)c(CC(=O)CCCCC)c1O2 | 83% (active) | 86.5% (active) | 85.8% (active) | 79.4% (active) | 80.1% (active) | 78.1% (active)
COc1ccc(/C=C(\C2=NC(=O)CS2)c2nc3ccccc3[nH]2)cc1 | -0.35% | -4.2% | -20.1% | -3.9% | -20.4% | -24.9%
O=C(Oc1ccco1)c1ccc([N+](=O)[O-])cc1 | 2.55% | 0.6% | -4.7% | -17.2% | 0.1% | -9.8%
[Cl][Pt+2][Cl].[NH-]C1CCCCC1C1CCCCC1[NH-] (configuration not stated) | 14.6% | -12.4% | -29.2% | -41.2% | -29.8% | -27.4%
COc1ccc(NC(=O)Cc2cc3ccccc3oc2=O)cc1 | 8.05% | 1.05% | -3.75% | -46.3% | -0.3% | 7.95%
CC(C)(C)c1ccn[nH]1.CC(C)(C)c1ccn[nH]1.[Cl-].[Cl-].[O]=[V][O-] | 0.9% | -12.4% | 9.65% | -29.2% | -21.8% | -12.8%
O=C1c2ccccc2C(=O)c2cc(Br)ccc21 | -6.75% | -21.6% | 12.4% | -110% | -16.2% | 0.2%
CCC(=O)[C@@]1(OC(C)=O)CC[C@H]2[C@@H]3CCC4=CC(=O)CC[C@]4(C)[C@H]3CC[C@@]21C | 28.1% | 17.5% | 30.9% | 36.7% | 26.9% | 16%
CNc1nc(Cl)cc2nc(Cl)cn12 | -2.15% | 15.8% | -18.6% | -12.1% | 8.3% | 4.55%
